# Compound activity from PubChem BioAssay.
# A selection: hits, their analogues and other compounds. The true share with any hit is near 0.45%.
# EPAC1 ag = activates human EPAC1 exchange factor | 0.073% of 360,000 active | EPAC1 agonist qHTS, biochemical assay; response scale: 100% = response to 6.5 mM cAMP | O95398 | Potency, µM (top dose mostly 154 µM), for inactives: at the top dose activation, hits mostly activators; also: nearly all actives have a fitted effect of over 60% in size
# Target sequence (O95398 whole entry, looked up): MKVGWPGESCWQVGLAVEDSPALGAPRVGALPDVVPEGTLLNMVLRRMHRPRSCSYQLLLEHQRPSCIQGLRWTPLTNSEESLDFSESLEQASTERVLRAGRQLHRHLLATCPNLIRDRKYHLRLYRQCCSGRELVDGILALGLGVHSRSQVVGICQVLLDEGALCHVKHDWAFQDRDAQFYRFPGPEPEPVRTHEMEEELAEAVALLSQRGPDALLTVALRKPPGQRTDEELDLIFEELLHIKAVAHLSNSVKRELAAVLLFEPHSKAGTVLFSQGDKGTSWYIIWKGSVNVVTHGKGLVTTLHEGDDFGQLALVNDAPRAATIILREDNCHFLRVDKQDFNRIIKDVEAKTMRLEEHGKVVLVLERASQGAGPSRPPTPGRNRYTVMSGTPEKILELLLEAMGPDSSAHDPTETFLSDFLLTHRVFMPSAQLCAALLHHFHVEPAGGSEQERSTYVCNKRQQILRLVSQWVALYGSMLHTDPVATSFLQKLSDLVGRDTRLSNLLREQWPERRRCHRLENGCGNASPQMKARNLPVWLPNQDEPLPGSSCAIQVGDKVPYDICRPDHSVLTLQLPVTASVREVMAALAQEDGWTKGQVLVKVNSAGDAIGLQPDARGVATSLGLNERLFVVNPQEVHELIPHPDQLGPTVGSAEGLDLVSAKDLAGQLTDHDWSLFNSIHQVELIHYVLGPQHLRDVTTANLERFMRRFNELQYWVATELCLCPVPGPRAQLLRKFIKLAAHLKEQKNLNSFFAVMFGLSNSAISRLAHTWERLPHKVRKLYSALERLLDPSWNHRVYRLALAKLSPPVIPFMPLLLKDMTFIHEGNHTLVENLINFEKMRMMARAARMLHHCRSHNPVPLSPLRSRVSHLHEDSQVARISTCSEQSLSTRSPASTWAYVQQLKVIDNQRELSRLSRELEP
#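 Nucleotide exchange by EPAC1 (100 nM) on Rap1B–BODIPY-GDP (250 nM) in the presence of 50 uM GDP is tracked fluorescently at 480/540 nm over 30 min. Signals are normalized to a 6.5 mM cAMP control.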
# EPAC2 agonist = agonists of human EPAC2 (RAPGEF4) | Q8WZA2 | EPAC2 activation, biochemical qHTS; response scale: 100% = 6.5 mM cAMP response | Potency, µM (titrated, usually from 154 µM), inactives show at the top dose activation, actives largely listed as activators | 0.079% of 360,000 active; also: nearly all actives have a fitted effect of over 50% in size
#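 Guanine nucleotide exchange by EPAC2 is measured as reduced fluorescence of BODIPY-GDP once it is released from 250 nM Rap1B. Plates are read kinetically for 30 min at room temperature; results are scaled to 6.5 mM cAMP.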
# USP1 inh = USP1/UAF1 (human) deubiquitinase inhibition | O94782 | recombinant USP1/UAF1, Ub-Rhodamine cleavage fluorescence | Potency, µM (highest dose often 57.1 µM), for the others: at the top dose activity change, negative = inhibition, usual class: inhibitors | 0.23% of 390,000 active; also: % is scaled to controls: 0 for no effect and ±100 for the full control effect; nearly all actives have a fitted effect of over 60% in size
#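 USP1/UAF1 complex (1 nM) preincubated 15 min at room temperature with compound, then Ub-Rho substrate (150 nM final) added. Kinetic fluorescence at 480/540 nm over 6 reads at 60 s intervals; 50 mM HEPES pH 7.8, 0.5 mM EDTA, 0.1 mg/ml BSA, 1 mM TCEP, 0.01% Tween-20.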
# EPAC1 antagonist = antagonists of human EPAC1 | O95398 | 0.14% of 360,000 active | EPAC1 GEF assay, Rap1b-BODIPY-GDP exchange fluorescence | Potency, µM (series often up to 115 µM), for inactives: at the highest dose activity change, negative = inhibition, usual class: inhibitors;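 also: plate controls were vehicle for no effect and positive control for full effect; nearly all actives have a fitted effect of over 50% in size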
# EPAC2 antagonist = blocks human EPAC2 exchange factor; AID 720708; 0.18% of 360,000 active; Potency, µM (top dose mostly 114 µM), for inactives: at the top dose activity, negative = inhibition, hits mostly inhibitors; Q8WZA2; EPAC2 GEF exchange of Rap1B-BODIPY-GDP, fluorescence; also: % is scaled to controls: 0 for no effect and ±100 for the full control effect; nearly all actives have a fitted effect of over 45% in size
# An asterisk follows results filed as active; i = inactive; u = inconclusive; x = not tested or not shown. Calls follow the shape of the dose curve; as a rule, active = well fitted curve in the direction sought with a large enough effect; inconclusive = small, poorly fitted or top-dose-only effect, or another doubt; inactive = no such curve, though single readings can be large; an effect the other way counts as inactive or inconclusive. Potency is read from the fitted curve at half-maximal effect.
SMILES,EPAC1 ag,EPAC2 agonist,USP1 inh,EPAC1 antagonist,EPAC2 antagonist
CCCCN(Cc1ccccc1)S(=O)(=O)c1cc(Br)cc2c1N(C(C)=O)CC2,x,x,9%,x,x
NC(=O)c1cc2ccc(O)cc2oc1=NCc1ccccc1,19%,100µM*,u,15%,36%
O=C(O[C@@H]1OC2COC(=O)c3cc(O)c(O)c(O)c3-c3c(cc(O)c(O)c3O)C(=O)O[C@@H]([C@H]1O)[C@@H]2O)c1cc(O)c(O)c(O)c1,3%,-2%,u,89µM*,-14%
Cn1nnnc1SCCNCc1ccc(OCc2ccccc2Cl)cc1,x,x,-13%,x,x
COC(=O)c1cc(C(=O)c2ccc(Cl)cc2)n2c(=O)/c(=C\N(C)C)sc12,12%,100µM*,1%,-5%,93%
C[n+]1cccc2cccc([O-])c21,4%,u,6.3µM*,-7%,u
COc1cc2c(cc1OC)-c1cc(NC3CCCCC3)nc(=O)n1CC2,12%,6.3µM*,-16%,0%,-4%
CC1=NN(c2ccccc2)C(=O)/C1=C/c1c(O)n(-c2ccc(F)c(Cl)c2)[nH]c1=O,-18%,-18%,-16%,50µM*,89µM*
CN(C)c1ccc(/C=C/C(=O)c2cccnc2)cc1,11%,15%,28µM*,11%,-11%
CC(C)c1ccc(NC(=O)C2CCCN(S(=O)(=O)c3cccc4nsnc34)C2)cc1 (configuration not stated),x,x,-3%,x,x
Cc1c(CCC(=O)O)c(=O)oc2cc3occ(-c4ccc(Cl)cc4)c3cc12,8%,1%,u,-8%,-27%
CC(CC(=O)Nc1ccc(Cl)c(S(=O)(=O)N2CCOCC2)c1)c1ccccc1 (configuration not stated),22µM*,1%,-16%,-23%,1%
O=C1S/C(=C\C=C\c2ccco2)C(=O)N1c1ccc(O)cc1,5%,4%,-11%,-27%,0%
O=C(N/N=C/c1cc(Br)c(O)c(Br)c1)c1cc2c(ccc3ccccc32)o1,-4%,8%,u,28µM*,-14%
O=C(O)CN1C(=O)/C(=C\c2cc(Br)ccc2OCc2ccccc2Cl)SC1=S,5%,10%,u,40µM*,-9%
CCCN(CC(=O)Nc1ccccc1C)C(=O)c1oc2ccc(OCC)cc2c1C,126µM*,-11%,-18%,-16%,-3%
Cc1c(CCNC(=O)c2ccc(C(C)(C)C)cc2)sc2nc(-c3ccc(F)cc3)nn12,x,x,-21%,x,x
Nc1ccc(N)c(C(=O)O)c1,12%,8%,20µM*,u,-7%
COc1ccc(NC(=O)/C(C#N)=C/c2ccc(C)o2)cc1,x,x,-26%,x,x
CSC1=NCCN1C(=O)c1ccc2c(c1)OCO2,4%,-6%,1%,9%,-4%
CCOC(=O)c1c(-c2ccccc2)csc1NC(=O)C(C)NCc1ccco1 (configuration not stated),16%,1%,-11%,u,45µM*
COc1cc2c(cc1OC)C(c1ccccc1)N(C(=O)c1ccccc1)CC2 (configuration not stated),0%,9%,-11%,-9%,u
COc1ccc(NCc2cc3cc4c(cc3n(CC(=O)Nc3ccccc3)c2=O)OCO4)cc1,x,x,-16%,x,x
CCCCNc1c2c3c(cccc3n(C)c1=O)C(=O)c1ccccc1-2,60%,62%,i,206%,201%
O=C(O)c1ccc2c(c1)[C@@H]1C=CC[C@@H]1[C@H](c1ccccn1)N2,8%,12%,32µM*,5%,1%
SMILES,EPAC1 ag,EPAC2 agonist,USP1 inh,EPAC1 antagonist,EPAC2 antagonist
Cc1ccc(-c2cc(C(F)F)n3ncc(C(=O)N4CCCc5ccccc54)c3n2)cc1,0%,-2%,-23%,8%,5%
O=C1C=C(NCCc2cc(Br)c(O)c(Br)c2)C(=O)c2ncccc21,15%,-1%,3.5µM*,50µM*,79µM*
CCOC(=O)c1nnc2c(-c3ccc(Cl)cc3)c(C)nn2c1N,x,x,-13%,x,x
Cc1ccc(F)c(S(=O)(=O)NC(=O)C2(C)CCN2C(=O)C2(c3ccc(Cl)cc3)CCC2)c1 (configuration not stated),-3%,-1%,x,-8%,45µM*
Oc1ccc(/C=N/N=C/c2ccc(O)c(O)c2)cc1O,9%,3%,-17%,u,8%
CCCn1c2ccccc2c2cnn(CC(=O)NCCCN(Cc3ccccc3)C(C)C)c(=O)c21,x,x,13%,x,x
O=c1c2ccccc2sn1-c1ccc(Cl)cc1Cl,-1%,2%,-22%,0%,11µM*
CCOC(=O)CC(=O)CSc1nc2ccc(C)cc2cc1C#N,u,100µM*,28µM*,10%,36%
O=C1S/C(=C\C=C\c2ccco2)C(=O)N1c1ccccc1,-10%,8%,1%,89µM*,-3%
CCOc1ccc(CCNC(=O)c2ccc3c(c2)N(Cc2ccccc2F)C(=O)c2ccccc2S3=O)cc1OCC (configuration not stated),x,x,-27%,x,x
CC1=CC2=NC(=O)/C(=C/c3coc4ccc(Cl)cc4c3=O)C(=N)N2O1,u,u,28µM*,16%,46%
O=[N+]([O-])c1cc(Cl)ccc1NCCc1ccccn1,-2%,-3%,-9%,-14%,56µM*
COc1cc(/C=C2/C(=N)N3C(SC)=NSC3=NC2=O)ccc1OC(=O)c1ccco1,5%,4%,-4%,-28%,-7%
O=C(O)c1[nH]c2ccccc2c1C(c1cc(Br)ccc1O)c1c(C(=O)O)[nH]c2ccccc12,-2%,-7%,u,45µM*,-20%
CC1=NN(c2ccccc2)C(=O)/C1=C\c1c(C)[nH]n(-c2ccccc2)c1=O,9%,-4%,-21%,13%,-2%
O=C(NCC(c1cccs1)S(=O)(=O)c1cccs1)c1ccccc1 (configuration not stated),x,x,-14%,x,x
N#C/C(=C\c1ccccn1)c1nc2ccccc2s1,-42%,-107%,424%,u,25µM*
CC(=O)c1ccc(NC(=O)CSc2nnc(-c3ccco3)c(-c3ccco3)n2)cc1,2%,5%,u,50µM*,8%
CC(C)(C)c1ccc(-c2noc(CCC(=O)Nc3cccc(Cl)c3)n2)cc1,x,x,-8%,x,x
C=CCn1c(C)c(/C=C/c2cc[n+](C)cc2)c2ccccc21,u,20%,35µM*,32%,29%
